Measurements: PubChem BioAssay (NCI)
“And” between values parts separate entries of the source, which are not always exact repeats. Equal entries are not always repeated. The panel holds about 83,000 compounds, 20% with a hit somewhere; the sample as a whole holds those more often.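 Values shown are percent growth following 48 h exposure of cells in 96-well plates to a single concentration of compound; below 10 was considered active.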 The source made the active and inactive calls.

Assays:
Experiment in all cases: NCI-60 one-dose screen, 48 h (100 = growth as untreated, 0 = no growth, -100 = all killed)
[1] = system: SR leukemia; conditions: 10 µM unless noted
[2] = system: RPMI-8226 leukemia; conditions: 10 µM unless noted
[3] = system: OVCAR-5 ovarian
[4] = system: OVCAR-4 ovarian
[5] = system: SK-OV-3 ovarian
[6] = system: IGROV1 ovarian
[7] = system: HS 578T breast
[8] = system: NCI/ADR-RES ovarian
[9] = system: T-47D breast
[10] = system: BT-549 breast
[11] = system: MDA-MB-435 melanoma; conditions: 10 µM unless noted
[12] = system: SW-620 colon
[13] = system: MCF7 breast
[14] = system: HCT-116 colon
[15] = system: HCC-2998 colon
[16] = system: KM12 colon
[17] = system: OVCAR-3 ovarian; conditions: 10 µM unless noted
[18] = system: OVCAR-8 ovarian

Measured: growth

N#Cc1ccc([N+](=O)[O-])o1
inactive: [1] 104% | [2] 107% | [3]; 10 µM unless noted 107% | [4]; 10 µM unless noted 107% | [5]; 10 µM unless noted 96.4% | [6]; 10 µM unless noted 109% | [7]; 10 µM unless noted 100% | [8]; 10 µM unless noted 114% | [9]; 10 µM unless noted 85.1% | [10]; 10 µM unless noted 101% | [11] 108% | [12]; 10 µM unless noted 106% | [13]; 10 µM 101% | [14]; 10 µM unless noted 92.6% | [15]; 10 µM unless noted 117% | [16]; 10 µM unless noted 102%

CN(C)c1ccc(N=Nc2cccc3ccccc23)cc1
inactive: [1] 111% | [2] 72.5% | [3]; 10 µM unless noted 107% | [4]; 10 µM unless noted 81.4% | [5]; 10 µM unless noted 80.1% | [6]; 10 µM unless noted 67.2% | [17] 84.3% | [7]; 10 µM unless noted 95% | [8]; 10 µM unless noted 102% | [9]; 10 µM unless noted 22.2% | [10]; 10 µM unless noted 76.8% | [12]; 10 µM unless noted 98.6% | [13]; 10 µM 14.2% | [14]; 10 µM unless noted 75.2% | [15]; 10 µM unless noted 69.2% | [16]; 10 µM unless noted 94.2%

CCC(=O)Sc1ccccc1C(=O)Nc1ccc(Cl)cc1
inactive: [1] 26.3% | [18]; 10 µM unless noted 78.8% | [3]; 10 µM unless noted 110% | [4]; 10 µM unless noted 44.5% | [5]; 10 µM unless noted 87.3% | [6]; 10 µM unless noted 71.2% | [17] 39.9% | [7]; 10 µM unless noted 54.5% | [8]; 10 µM unless noted 52.6% | [9]; 10 µM unless noted 45.1% | [10]; 10 µM unless noted 10.2% | [11] 25.9% | [12]; 10 µM unless noted 17.5% | [13]; 10 µM 19% | [14]; 10 µM unless noted 25.8% | [15]; 10 µM unless noted 85.7% | [16]; 10 µM unless noted 64.9%

CN=C(N)N/N=C(\C)c1ccc2c(c1)Cc1cc(/C(C)=N/NC(N)=NC)ccc1-2
inactive: [6]; 10 µM unless noted 26.5% | [8]; 10 µM unless noted 64.8% | [10]; 10 µM unless noted 49.6%
active: [1] -23.3% | [2] -1.58% | [3]; 10 µM unless noted -44.4% | [4]; 10 µM unless noted -69.1% | [5]; 10 µM unless noted -80.8% | [17] -59.6% | [7]; 10 µM unless noted -8.27% | [9]; 10 µM unless noted -26% | [12]; 10 µM unless noted -14.8% | [13]; 10 µM -38.3% | [14]; 10 µM unless noted -23.5% | [15]; 10 µM unless noted -78.7% | [16]; 10 µM unless noted -20.3%

Cc1ccc(NS(=O)(=O)c2ccc(C)cc2)cc1
inactive: [1] 91.7% and 97.8% | [2] 83.1% and 95.2% | [3]; 10 µM unless noted 111% and 105% | [4]; 10 µM unless noted 93.7% and 106% | [5]; 10 µM unless noted 109% and 101% | [6]; 10 µM unless noted 111% and 107% | [7]; 10 µM unless noted 98.9% and 111% | [8]; 10 µM unless noted 104% and 99.7% | [9]; 10 µM unless noted 94.1% and 83.7% | [10]; 10 µM unless noted 117% and 105% | [11] 108% and 109% | [12]; 10 µM unless noted 104% and 107% | [13]; 10 µM 88% and 91.2% | [14]; 10 µM unless noted 102% and 98.1% | [15]; 10 µM unless noted 97.7% and 97.8% | [16]; 10 µM unless noted 91.2% and 89.2%

CNC(=O)N/N=C/c1ccc([N+](=O)[O-])o1
inactive: [1] 82.8% | [2] 83.6% | [3]; 10 µM unless noted 110% | [4]; 10 µM unless noted 108% | [5]; 10 µM unless noted 109% | [6]; 10 µM unless noted 98.1% | [17] 103% | [7]; 10 µM unless noted 98.1% | [8]; 10 µM unless noted 108% | [9]; 10 µM unless noted 104% | [10]; 10 µM unless noted 110% | [11] 121% | [13]; 10 µM 95.3% | [14]; 10 µM unless noted 94.8% | [15]; 10 µM unless noted 106% | [16]; 10 µM unless noted 92.2%

CN(C)C(=O)c1ccc(SC(=S)NCc2ccccc2)cc1
inactive: [18]; 10 µM 106% | [3]; 10 µM 113% | [3]; 100 µM 20.1% | [4]; 10 µM 113% | [4]; 100 µM 43.8% | [5]; 10 µM 108% | [5]; 100 µM 108% | [6]; 10 µM 116% | [7]; 10 µM 116% | [7]; 100 µM 45.7% | [8]; 10 µM 111% | [9]; 10 µM 90% | [9]; 100 µM 13.4% | [10]; 10 µM 114% | [12]; 10 µM 98.9% | [13]; 10 µM 67.3% | [14]; 10 µM 100% | [15]; 10 µM 104% | [16]; 10 µM 102% | [16]; 100 µM 25.5%
active: [1] -36.6% [100 µM] | [18]; 100 µM -6.08% | [6]; 100 µM -28.3% | [8]; 100 µM 2.6% | [10]; 100 µM -79.3% | [12]; 100 µM -35.8% | [13]; 100 µM -7.59% | [14]; 100 µM -26.2% | [15]; 100 µM -78.3%

CCOC(=O)c1c(C)[nH]c(CO)c1C
inactive: [1] 101% | [2] 97.8% | [3]; 10 µM unless noted 104% | [4]; 10 µM unless noted 105% | [6]; 10 µM unless noted 98% | [7]; 10 µM unless noted 109% | [8]; 10 µM unless noted 105% | [9]; 10 µM unless noted 93.5% | [10]; 10 µM unless noted 109% | [13]; 10 µM 91.6% | [14]; 10 µM unless noted 100% | [15]; 10 µM unless noted 109% | [16]; 10 µM unless noted 94.2%
